The whole screen tested about 45,000 compounds, of which about 65 (0.1%) were called active. The call rests on the fitted dose curve; in most records, active means well fitted activation curve with a large enough effect; inconclusive means small, poorly fitted or top-dose-only effect; inactive means no such curve, though single readings can be large or run the other way. Many of the other results were omitted from the sample, so actives are more common in it than they were.
target: Galactocerebrosidase (Homo sapiens) (UniProt P54803); test: A Novel Cell-Based Assay to Identify Small Molecules for B -Galactocerebrosidase; conditions: 145M-Twi-hGALC-G270D cells (Twitcher mouse brain line with human GALC G270D), HMU-beta-Gal fluorescence, 48 h; series mostly up to 57.5 µM; further: nearly all actives have a fitted effect of over 65% in size
Source text: Lysosomal storage diseases (LSDs) are caused by genetic mutations in genes encoding proteins important for normal lysosomal function. Globoid cell leukodystrophy (GLD), mostly known as Krabbe disease, is a prototype of the neurological LSDs caused by deficiency of beta-galactocerebrosidase (GALC). In brain specimens of GLD patients, psychosine levels are substantially elevated. At elevated concentrations, psychosine becomes cytotoxic to neuronal cells, particularly to oligodendrocytes (OLG), neural cells responsible for myelin formation. Therefore, the biochemical disturbances in GLD are manifested by different degrees of brain demyelination resulting in a broad spectrum of neurological manifestations. Most of the FDA-approved therapies are based on enzyme replacement therapeutic (ERT) agents, which treat non-neurological symptoms of Gaucher disease, Fabry disease, few mucopolysaccharidoses and Pompe disease. Unfortunately, in GLD, a primarily neurological LSD, ERT agents, as large molecular weight molecules unable to cross the blood-brain barrier, which makes this an inefficacious therapeutic approach. In GLD, increasing the residual GALC activity just above the critical threshold (~10% of wild type enzymatic activity), the cytotoxic levels of psychosine will be reduced, avoiding the OLGs apoptosis and the subsequent demyelination process. This will translate in disease stabilization and amelioration of GLD patient symptoms.
A cell-based assay in 1,536-well plate format was developed to implement a quantitative high-throughput screening (qHTS) assay using GLD-disease relevant cells to identify small molecules that produce enhancements of the residual enzymatic activity levels of mutants GALC found and prevalent in GLD patients. Compounds that are active may therefore have some therapeutic application for GLD. After the treatment of live cells for a determined period, using a fluorescent GALC specific substrate, the mutant residual GALC activity is measured. This cell-based qTHS assay was used to screen part of the MLPCN library for small molecule able to increase the mutant GALC enzymatic activity. In this assay, increased fluorescent signal corresponds to enhanced levels of mutant GALC residual enzymatic activity. Activation is the desired outcome for this assay.
NIH Chemical Genomics Center [NCGC]
NIH Molecular Libraries Probe Centers Network [MLPCN]
Assay Submitter (PI): Gustavo Maegawa MD,PhD, University of Florida, Gainesville, FL
2)#Two cell lines were established for the assay: 145M-Twi-hGALC-G270D (brain-derived Twitcher cell line stably expressing human GALC-G270D) and 145M-Twi-hGALC-WT (same 145M-Twi stably expressing human GALC wild type). The Twitcher is the murine C57B/6 model for GLD with naturally occurring homozygous nonsense GALC mutation. The 145M-Twi cell line was established at Maegawa lab (Ribbens J et al 2014).
a.#Media: DMEM/F12 (1:1) with 10% fetal bovine-serum (FBS) with penicillin/streptomycin (PS-1X - 100 I.U./mL of penicillin+100 ug/mL of streptomycin).
b.#The 6-Hexadecanoylamino-4-methylumbelliferyl-b-D-galactoside (HMU-B-gal) substrate was prepared as per Wiederschain et al 1992. Using 20-mL borosilicate tubes, 2.20 mg of HMU-b-Gal was added in each tube to prepare substrate-film with a final air-nitrogen stream evaporation to remove all diluent solvents.
c.#The HMUb-Gal substrate buffer consists of 0.2 M Na2HPO4 (sodium phosphate dibasic)/ 0.1 M Citric Acid with the pH adjusted to 5.2 using HCl. Sodium Azide at 0.02% and Sodium Taurocholate (NaTC) at 1 mg/mL were added to this substrate buffer.
d.#The HMU-b-Gal stopping buffer consist of 0.5 M NaHCO3 (sodium bicarbonate) /0.5 M Na2CO3 (sodium carbonate). […] Triton X-100 at 0.25% was added.
4)#Preparation of HMU-b-Gal substrate tubes
Adding 18.6 mL of the HMUb-Gal substrate buffer to each 20-mL tube (2.20 mg of HMU-b-Gal) will reach a concentration of 0.2 mM. Vortex well the tube until the solution is fully homogenized (clear cloudy solution). […]
Potency means the concentration at half of the fitted maximal effect.

Sequence of Galactocerebrosidase (Homo sapiens) (P54803 whole entry G286D): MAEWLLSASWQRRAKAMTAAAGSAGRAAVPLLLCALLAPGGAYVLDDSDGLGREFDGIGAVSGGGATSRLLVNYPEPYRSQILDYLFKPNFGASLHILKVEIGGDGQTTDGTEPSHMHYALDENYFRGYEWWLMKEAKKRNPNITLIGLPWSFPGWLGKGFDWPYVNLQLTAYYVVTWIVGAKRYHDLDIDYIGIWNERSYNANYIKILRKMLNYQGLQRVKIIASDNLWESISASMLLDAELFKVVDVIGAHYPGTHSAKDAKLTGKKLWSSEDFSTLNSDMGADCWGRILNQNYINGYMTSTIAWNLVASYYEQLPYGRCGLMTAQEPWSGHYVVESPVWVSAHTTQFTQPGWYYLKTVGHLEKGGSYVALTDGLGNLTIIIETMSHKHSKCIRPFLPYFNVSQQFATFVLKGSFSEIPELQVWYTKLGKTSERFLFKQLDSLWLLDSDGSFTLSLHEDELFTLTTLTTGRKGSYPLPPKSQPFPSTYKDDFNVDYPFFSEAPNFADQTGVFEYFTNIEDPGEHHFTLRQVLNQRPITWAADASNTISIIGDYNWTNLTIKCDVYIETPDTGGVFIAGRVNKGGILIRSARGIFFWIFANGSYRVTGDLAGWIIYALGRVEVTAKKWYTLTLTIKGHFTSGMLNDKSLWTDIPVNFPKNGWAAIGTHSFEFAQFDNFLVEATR

Potency, active:
COc1ccc(-c2c(C)c3ccc(O)c(CN4CCCC4)c3oc2=O)cc1OC 39.8 µM

Potency, inactive:
Cc1ccc(-c2nnc3c4ccccc4c(C)nn23)cc1NC(=O)c1cccc(Br)c1
CCOc1ccc(-c2cc3c(=O)n(CC(=O)NCc4ccc(OC)cc4)ccn3n2)cc1
O=C(O)c1c(CNCc2cccc(F)c2)c2ccccc2n1Cc1ccccc1
COc1cccc(NC(=O)CCNS(=O)(=O)c2ccc3c(c2)oc(=O)n3C)c1
CCc1ccc(-n2nc(C)c3c(C)cc(=O)n(CC(=O)Nc4ccc(F)cc4C)c32)cc1
CC(C)(C)C1CCc2c(sc(NC(=O)c3ccccc3F)c2C(=O)N2CCCCC2)C1 (stereo not drawn)
CCOC(=O)c1ccc(-c2ccc(/C=C(\C#N)C(=O)Nc3ccc(C)cc3)o2)cc1
Cc1ccc2cccc(NC(=O)c3ccc(OC(C)C)cc3)c2n1
CCCCOCCOC(=O)c1cccnc1
CCOc1ccccc1NC(=O)CCS(=O)(=O)c1cccc2nsnc12
CCOc1ccc(Nc2nc3c(S(=O)(=O)c4cccc(Cl)c4)nnn3c3ccsc23)cc1
COc1ccc(S(=O)(=O)c2cn(C)c3cc(N4CCCCC4)c(F)cc3c2=O)cc1
O=C(CCS(=O)(=O)c1ccc2c(c1)NC(=O)CO2)Nc1cccc(C(F)(F)F)c1
CC(=O)c1ccc(NC(=O)CSc2nc(-c3ccccc3F)nc3c2c(=O)n(C)c(=O)n3C)cc1
CCOc1ccc(N(CC)S(=O)(=O)N2CCCC(C(=O)Nc3ccc(C(C)=O)cc3)C2)cc1 (stereo not drawn)
CCOC(=O)c1cc2c(=O)n3ccccc3nc2n(CC2CCCO2)c1=NC(=O)c1ccccc1Br (stereo not drawn)
COCCNC(=O)CCCN1C(=O)c2ccccc2Sc2ncccc21
Cc1ccc(O)c(NC(=O)c2cc(-c3ccc(F)cc3)no2)c1
COc1ccc(S(=O)(=O)NCC(c2ccc(N(C)C)cc2)N2CCc3ccccc32)cc1OC (stereo not drawn)
CCc1ccc(NC(=O)CCCc2nnc3n(CCCOC)c(=O)c4sccc4n23)cc1
Cc1ccc2c(c1)-c1c(cnn1CC(=O)Nc1ccccc1C#N)CO2
O=C(NCCc1ccccc1)C(=O)NCC(c1ccco1)S(=O)(=O)c1ccccc1 (stereo not drawn)
CCOC(=O)Cn1c(=O)n(C2CCCCC2)c2nc(-c3cccc(OC)c3)nc(C(N)=O)c21
CCOc1ccc(N(C)S(=O)(=O)c2cc(-c3cnc(C)o3)ccc2OC)cc1
CCc1ccc2ncc3c(-c4ccc(C)cc4)nn(CC(=O)NCc4ccccc4)c3c2c1
COc1ccc(-c2cn3c(n2)sc2cc(C(=O)Nc4ccc(F)cc4)ccc23)cc1
COc1cc(Cl)c(NC(=O)CC(C)S(=O)(=O)c2cc3c(cc2C)NC(=O)CO3)c(OC)c1 (stereo not drawn)
COc1cc(C(=O)NCCS(=O)(=O)N2CCN(c3ccccc3)CC2)cc(OC)c1OC
Nc1ncc(S(=O)(=O)Nc2ccc(OC(F)(F)F)cc2)cn1
Cc1ccc(C)c(Cn2c(CCCNC(=O)C3CCCCC3)nc3ccccc32)c1
COc1ccc(CNC(=O)CC2Oc3ccc(C)cc3NC2=O)cc1 (stereo not drawn)
CCN(CCCNC(=O)CSc1cc(=O)n(C)c2cc(Cl)ccc12)c1cccc(C)c1
COc1ccc(OCC(=O)Nc2cccc(C(=O)OCc3cc(=O)n4nc(C)sc4n3)c2)cc1
NC(=O)C1CCN(C(=O)c2cccc(NC(=O)c3nsc4ccccc34)c2)CC1
Cc1ccccc1C(=O)Nc1nnc(S(=O)(=O)N(C)c2ccc(Cl)cc2)s1
CCCCN(CC)C(=O)c1c[nH]c2ccc(S(=O)(=O)Nc3cccc(OC)c3)cc2c1=O
Cc1c(C(=O)N2CCCC2)oc2c1-c1nn(CC(=O)NCc3ccc(OC(C)C)cc3)cc1CC2
O=C(CN1C(=O)c2cccnc2Oc2ccc(Cl)cc21)NCCc1ccccc1
Cc1cccc(Nc2cc(C)nc(-n3nc(C)cc3C)n2)c1
COC(=O)c1cc(NC(=O)CCc2c(C)nc3c4c(C)cc(C)nc4nn3c2C)cc(C(=O)OC)c1
CCOc1ccc(NC(=O)c2cn(C3CCCCC3)c(=O)c3c2c2ccccc2n3C)cc1
Cc1ccc(Cn2cc(CCC(=O)NCc3ccc(OC(C)C)cc3)c3ccccc32)cc1
CCc1cnc2c(c1SCC(=O)c1ccccc1)c(=O)n(C)c(=O)n2C
Cc1ccccc1OCc1nc2c3cnn(-c4ccccc4F)c3ncn2n1
O=C(Nc1cccc(Cl)c1)c1csnn1
COc1ccc(C2C(=O)N(C3CCCCC3)CC(=O)N2Cc2ccccc2Cl)cc1OC (stereo not drawn)
O=C(Nc1ccc(OC(F)(F)F)cc1)C1CCCN(S(=O)(=O)c2ccc(Br)s2)C1 (stereo not drawn)
COc1ccc(-c2cc(-c3ccc(F)cc3)nc3c2COc2ccccc2-3)cc1
O=C(CCCCn1c(=O)c2ccccc2n(CC(=O)Nc2cccc(C(F)(F)F)c2)c1=O)NCc1ccc2c(c1)OCO2
CC(C)C(=O)Nc1nc2c(s1)CC(C(C)(C)C)CC2 (stereo not drawn)
Cc1ccc(CCNC(=O)C2CCN(c3nnc(-n4cccc4CNc4ccc(C)cc4)s3)CC2)cc1
CCCCCn1c(=O)[nH]c2cc(C(=O)NCCN(C)CCCC)ccc2c1=O
COc1ccc(C)cc1Nc1nc2ccccc2c2nnc(C)n12
Cc1ccc(NC(=O)CSc2nc3ccccc3c3nc(CCn4cncc4C)nn23)cc1F
Cc1ccc(Cl)cc1N1CCN(C(=O)c2cnc3c(-c4ccc(F)cc4)c(C)nn3c2C)CC1
COc1ccccc1/C=C/c1nc(C#N)c(NC(C)c2ccccc2)o1 (stereo not drawn)
CC(=O)N1c2ccccc2CC1C(=O)N1CCN(c2ccc(F)cc2)CC1 (stereo not drawn)
CCN(CC)c1nn2c(=O)c(C(=O)NCCc3ccccc3)cnc2s1
COc1ccc(C2Sc3ccccc3NC3=C2C(=O)c2ccccc23)c(OC)c1OC (stereo not drawn)
CC(=O)Nc1ccc2nc(SCCOc3cc(C)cc(C)c3)sc2c1
Cc1ccc(S(=O)(=O)c2c(Nc3cccc(Cl)c3)sc(C(=O)c3ccc4c(c3)OCO4)c2N)cc1
COc1cc(NC(=O)c2nn(-c3ccc(C)cc3)c(=O)c3c2c2ccccc2n3C)cc(OC)c1OC
CCOC(=O)c1ccccc1NC(=O)c1sc2nc(-c3ccc(F)cc3)cn2c1C
Cc1ccc(Cn2c(CCCNC(=O)C3CCCCC3)nc3ccccc32)cc1
CCc1nccn1S(=O)(=O)c1cc(Br)ccc1Br
COc1ccc(OCCCn2c(C)nc3cc(C)c(C)cc32)cc1
Cc1ccc(-n2ncc3c(=O)n(Cc4cccc(C(F)(F)F)c4)cnc32)cc1C
Cc1ccc2nc(COc3cccc(NC(=O)c4ccccc4Cl)c3)cc(=O)n2c1
COc1ccc(CNC(=O)c2ccc(NC(=O)N3CC4CCCN4c4ccccc43)cc2)cc1 (stereo not drawn)
Cc1ccc(C)c(NC(=O)C2CCCN(S(=O)(=O)c3cn(C)cn3)C2)c1 (stereo not drawn)
COc1cc(Cl)c(C)cc1Nc1nnc(-n2nc(C)cc2C)c2ccccc12
CCOC(=O)c1c(C)n(S(=O)(=O)c2ccc(C)cc2C)c2ccc(NS(=O)(=O)c3ccc(C)cc3C)cc12
COC(=O)/C=C(/C)N
CCn1cc2nc(SCc3cccc(F)c3)n(CCc3ccccc3)c(=O)c2n1
COc1cccc(Cn2c(CNS(=O)(=O)c3ccc(Cl)s3)nc3cccnc32)c1
CCC(=O)N1c2ccccc2CC1C(=O)N1CCN(c2ccccc2)CC1 (stereo not drawn)
COc1cccc(NC(=O)c2ccc3nc(CCc4ccccc4)oc3c2)c1
COc1ccccc1N1CCN(c2ncnc3onc(-c4cccc(Cl)c4)c23)CC1
COc1cccc(C(=O)NC(=O)Nc2ccc(-c3cc(C(F)(F)F)nn3-c3ccccc3)cc2)c1
COc1ccc(-c2ccc(=O)n(CC(=O)Nc3ccc(Br)cc3F)n2)cc1
Fc1ccccc1Oc1ncnc2c1oc1ccccc12
COc1ccc(-c2cn3nc(N4CCCC(C(=O)NCCCOC(C)C)C4)sc3n2)cc1 (stereo not drawn)
CCOC(=O)c1ccc(NC(=O)CCn2cnnn2)cc1
CC(C)(C)OC(=O)N1CCC(c2c(C(=O)Nc3ccc4c(c3)OCO4)cnn2-c2ccccc2)CC1
COc1ccc(Cl)cc1NC(=O)C(C)Sc1nc2c(c(=O)[nH]1)CCCC2 (stereo not drawn)
COC(=O)c1nc(Cl)c(Cl)nc1N
O=C(CSc1oc(-c2ccco2)nc1S(=O)(=O)c1ccccc1)c1ccc(Cl)cc1
O=c1[nH]c2cc(Br)ccc2n2cccc12
CN(Cc1ccccc1)c1ccc(-c2nc(-c3ccccc3)no2)cc1[N+](=O)[O-]
COc1cc(NC(=O)CCn2nc(C)cc2C)cc(OC)c1OC
CCOC(=O)c1c(C)[nH]c(C)c1S(=O)(=O)NCC(=O)NCc1cccc(C)c1
CCOc1ccc(OCC)c(NC(=O)c2cc(C)nc3c2c(C)nn3-c2cccc(Cl)c2C)c1
COc1ccc(-c2c(C)c3ccc(O)c(CN4CCN(C)CC4)c3oc2=O)cc1OC
Cc1ccc(Oc2c(C(F)(F)F)oc3c(CN4CCCCC4)c(O)ccc3c2=O)cc1
O=C(NCc1ccccc1)c1cccc(NC(=O)N2CCSc3ncccc32)c1
CCCCN1C(=O)c2[nH]nc(-c3ccccc3O)c2C1c1cccc(OCc2ccccc2)c1 (stereo not drawn)
O=C(NC1CC(=O)N(c2ccccc2)C1)c1ccco1 (stereo not drawn)
